Among the data in the supplement of paper PMC10981050 are cell viability values, retold here.

Where a name gives a salt, the structure may show the parent alone.

For the test, the system named is OCI-AML2. As to the kind of experiment: cell viability relative to vehicle control; higher = less cytotoxic. As to conditions: 10 µM; SRSF2 genotype: P95H/wt. In short, it runs like this:
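Screening covered the Selleck bioactive, kinase and epigenetic probe libraries, less identity-inconsistent compounds, on CRISPR-edited mutant clones and isogenic wild-type clones of four leukaemia lines. Cells, at 2000 per well in 50 µL medium, received a single 10 µM acoustically dispensed dose. After 48 h the supernatant was removed and CellTiter-Glo luminescence was read. Viability was analysed in Genedata Screener as percent of the on-plate vehicle control.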
On to `C#Cc1cccc(Nc2ncnc3cc(OCCOC)c(OCCO)cc23)c1` [OSI-420 (Desmethyl Erlotinib)], for which the cell viability – broadly, a read-out of living cells in per cent, often relative to untreated cells – amounted to 30.6%.

Turning to `O=C(O)Cc1ccccc1Nc1c(Cl)cccc1Cl` [Diclofenac Sodium], the cell viability is 91.1%.

As for `CC[C@H](C)C(=O)O[C@H]1C[C@@H](C)C=C2C=C[C@H](C)[C@H](CC[C@@H]3C[C@@H](O)CC(=O)O3)[C@H]21` [Lovastatin (Mevacor)], the cell viability is 64.3%.

Take `Clc1ccc2c(c1)CCc1cccnc1C2=C1CCNCC1` [Desloratadine]: the cell viability worked out at 94.8%.

In the case of `CNCCCC12CCC(c3ccccc31)c1ccccc12` [Maprotiline hydrochloride], the cell viability worked out at 51.1%.

`NC(=O)OCC(COC(N)=O)c1ccccc1` [Felbamate]: the cell viability was determined as 96.5%.

For the molecule `CCN(CC)CCOCCOC(=O)C1(c2ccccc2)CCCC1` [Pentoxyverine Citrate], the cell viability amounted to 112%.

Turning to `Cn1cc(C2=C(c3ccc(Cl)cc3Cl)C(=O)NC2=O)c2ccccc21`, the cell viability worked out at 95.8%.

Regarding `Clc1ccc(C(Cn2ccnc2)OCc2ccc(Sc3ccccc3)cc2)c(Cl)c1` (configuration not stated) [Fenticonazole nitrate], the cell viability worked out at 63.3%.

For `CC1(C)CCC(CN2CCN(c3ccc(C(=O)NS(=O)(=O)c4ccc(NCC5CCOCC5)c([N+](=O)[O-])c4)c(Oc4cnc5[nH]ccc5c4)c3)CC2)=C(c2ccc(Cl)cc2)C1` [Venetoclax (ABT-199, GDC-0199)], the cell viability came out at 1.25%.

For the molecule `C[N+]1(C)CCCC1C(=O)[O-]` (configuration not stated) [Stachydrine], the cell viability amounted to 106%.

For the molecule `CC1(C)[C@@H](O[C@H]2O[C@H](C(=O)O)[C@@H](O)[C@H](O)[C@H]2O[C@@H]2O[C@H](C(=O)O)[C@@H](O)[C@H](O)[C@H]2O)CC[C@]2(C)[C@H]3C(=O)C=C4[C@@H]5C[C@@](C)(C(=O)O)CC[C@]5(C)CC[C@@]4(C)[C@]3(C)CC[C@@H]12` [Dipotassium glycyrrhizinate], the cell viability is 101%.
